Screen size: about 420,000 compounds; about 64,000 (15%) were called active. Roughly 27% stayed inconclusive and do not appear here. Calls follow the shape of the dose curve; as a rule, active = well fitted inhibition curve with a large enough effect; inconclusive = small, poorly fitted or top-dose-only effect; inactive = flat fitted curve, though single readings scatter. The list is a sample of the results. Where a call stands in place of a potency, no number is given.
Experiment: qHTS for Inhibitors of human tyrosyl-DNA phosphodiesterase 1 (TDP1): qHTS in cells in absence of CPT; also: nearly all actives have a fitted effect of over 55% in size
Details: DT40 Tdp1-/- hTDP1 cells, no CPT, ATP luminescence, 48 h; activity change, negative = growth inhibition: at 46.2 µM (top of the series)
Summary of the method: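 A cellular qHTS used chicken DT40 cells lacking endogenous Tdp1 but carrying stably transfected human TDP1. Compounds were applied without camptothecin, and cell growth kinetics were judged by ATP-dependent luminescence after ≥48 hr.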
For `COc1cc(-c2nnc(NC(=O)C3=COCCO3)o2)cc(OC)c1OC`, the Potency was “inactive”.
With `O=C(CNC(=O)c1cccs1)N/N=C/c1cccc(Br)c1` the Potency was “inactive”.
With `O=C(NCCCn1ccnc1)C1CCCN(S(=O)(=O)c2cc(Cl)ccc2Cl)C1` (configuration not stated) the Potency was “inactive”.
For `O=C(O)c1ccc(OCC2CCCO2)cc1` (configuration not stated), the Potency was “inactive”.
With `CC1(C)CC(=O)C2=C(C1)NCN(CCCN1CCOCC1)C2` the Potency was “inactive”.
With `COC(=O)C1=C(C(=O)OC)C(c2cc([N+](=O)[O-])ccc2O)c2sc(=O)[nH]c2S1` (configuration not stated) the Potency was “inactive”.
In the case of `Cc1nn(Cc2ccc(Cl)cc2)c(Cl)c1/C=N/NC(=O)c1cccnc1`, the Potency is reported as “inactive”.
For `O=C(O)Cc1sc(-c2ccc(C(=O)O)cc2)nc1-c1ccccc1`, the Potency was “inactive”.
In the case of `COc1ccc2c(c1)c(=O)c(S(=O)(=O)c1ccc(F)cc1)cn2CC(=O)Nc1ccc(C)cc1C`, the Potency is reported as “inactive”.
In the case of `Fc1ccc2cnc(-c3ccccc3)cc2c1`, the Potency is reported as “inactive”.
In the case of `C=CCNC(=S)NNC(=O)c1ccc(Br)o1`, the Potency is reported as “inactive”.
With `O=C(CSCc1ccccc1)Nc1ccccc1` the Potency was “inactive”.
With `CCOC(=O)c1sc(NC(=O)CSc2ncccn2)c(C#N)c1C` the Potency was “inactive”.
For `CC(C)OCCCNC(=O)CNC(=O)c1cccs1`, the Potency was “inactive”.
For `COc1ccc(NC(=O)CSc2nc(N)c(-c3ccccc3)c(=O)[nH]2)cc1`, the Potency was “inactive”.
In the case of `Cc1nnc(SCC(=O)N2CCc3ccccc3C2)s1`, the Potency is reported as “inactive”.
With `Cc1ccccc1NC(=O)c1ccccc1NS(=O)(=O)c1cccc2cccnc12` the Potency was “inactive”.
For `CC(C)C(C)NC(=O)COc1ncnc2ccccc12` (configuration not stated), the Potency was “inactive”.
In the case of `N#CC1=C(N)Oc2c(sc3ccccc23)C1c1ccco1` (configuration not stated), the Potency is reported as 5.17 µM (active).
In the case of `O=C(N/N=C\c1cccc(Br)c1)c1ccccc1-n1cccc1`, the Potency is reported as “inactive”.
In the case of `COc1ccccc1CC(NC(C)=O)C(=O)NC1CCN(C(=O)Nc2ccccc2Cl)CC1` (configuration not stated), the Potency is reported as “inactive”.
In the case of `COc1ccc2c(c1)c1ncn(Cc3ccccn3)c(=O)c1n2C`, the Potency is reported as “inactive”.
In the case of `CC1(C)OC(=O)C2=C(C[C@@H](C3CC3)O[C@H]2c2ccc(Cl)cc2)O1`, the Potency is reported as “inactive”.
In the case of `CCOC(=O)N/N=C1\CC(C)S(=O)(=O)c2ccc(Cl)cc21` (configuration not stated), the Potency is reported as “inactive”.
With `CCCCC1N2CC3([N+](=O)[O-])CN1CC([N+](=O)[O-])(C2)C3(C)C` (configuration not stated) the Potency was “inactive”.
In the case of `CCOC(=O)c1ccc(NC(=O)c2c(NCc3cccc(OC)c3)sc3c2CCC3)cc1`, the Potency is reported as 11.6 µM (active).
With `Cc1c(Cl)c([N+](=O)[O-])nn1CC(=O)NCCCN1CCOCC1` the Potency was “inactive”.
With `N#C/C=C/N1CCN(Cc2ccc3c(c2)OCO3)CC1` the Potency was “inactive”.
For `O=C(O)CSCc1nc2ccccc2s1`, the Potency was “inactive”.
With `O=C(CC(=O)N/N=C\c1ccc(F)cc1)NCCc1ccccc1` the Potency was “inactive”.
In the case of `O=C(NCCN1CCOCC1)c1cccc(S(=O)(=O)Nc2ccc(F)cc2)c1`, the Potency is reported as “inactive”.
For `O=c1ccc2cc(S(=O)(=O)NCCCc3ccccc3)ccc2[nH]1`, the Potency was “inactive”.
In the case of `N#Cc1cccc(CN2CCC(=O)N([C@H](CO)c3ccccc3)CC2)c1`, the Potency is reported as “inactive”.
With `CC(C)(C)NC(=O)Cn1cnc([N+](=O)[O-])n1` the Potency was “inactive”.
For `COc1ccc(-c2nn(-c3ccccc3)cc2/C=C\C(=O)N2CCOCC2)cc1[N+](=O)[O-]`, the Potency was “inactive”.
In the case of `CCCCc1nn2c(=O)cc(COC(=O)c3cccc(NC(=O)COc4ccccc4)c3)nc2s1`, the Potency is reported as “inactive”.
In the case of `c1csc(CN2CCN(Cc3cccs3)C2c2cccs2)c1`, the Potency is reported as “inactive”.
For `COc1ccc(-c2ccc(C(=O)NC(C)C)c3occc23)c(C)c1`, the Potency was 16.4 µM (active).
With `CC(C)CCn1c(=O)c2c(nc3n2CCCN3Cc2ccccc2)n(C)c1=O` the Potency was 20.6 µM (active).
In the case of `COc1ccc(CC(=O)N[C@@H]2c3cc(OC)c(OC)cc3C[C@H]2OCc2ccccc2)cc1`, the Potency is reported as “inactive”.
For `CCc1c(SCCC(=O)O)nc2ccccc2c1C`, the Potency was “inactive”.
With `COc1ccc(OCC(=O)N2CCN(C(=O)COc3ccccc3)CC2)cc1` the Potency was “inactive”.
For `O=C(Nc1cccc(C(F)(F)F)c1)c1ccc(N2CCNCC2)c([N+](=O)[O-])c1`, the Potency was 18.4 µM (active).
For `O=C(Nc1cc(Cl)ccc1N1CCOCC1)c1ccc(N2CCCC2=O)cc1`, the Potency was “inactive”.
In the case of `Cc1ccccc1S(=O)(=O)NC(=O)C1(C)CCN1C(=O)C1(c2ccc(Cl)cc2)CC1` (configuration not stated), the Potency is reported as “inactive”.
With `COc1ccccc1Cc1c(-c2ccc(Cl)cc2)nc2c3ccccc3ccn12` the Potency was 20.6 µM (active).
For `Cc1cccc(C(=O)Nc2ccc(CC(=O)O)cc2)c1`, the Potency was “inactive”.
With `O=C(Nc1nc2ccc([N+](=O)[O-])cc2s1)c1ccc(S(=O)(=O)N2CCCc3ccccc32)cc1` the Potency was 4.11 µM (active).
In the case of `COc1cc(OC)c(C2C=C(C(=O)O)Nc3ncnn32)cc1OC` (configuration not stated), the Potency is reported as “inactive”.
For `CC(C)(C)N1CC(c2nc3ccccc3n2Cc2ccc(F)cc2)CC1=O` (configuration not stated), the Potency was “inactive”.
With `O=C1CCCc2c1nc(-c1cccc(Cl)c1)n2O` the Potency was “inactive”.
In the case of `CC(C)c1c(O)nc(SCCOc2ccc(Cl)cc2)[nH]c1=O`, the Potency is reported as “inactive”.
With `CC(C)N(C(=O)Cn1cc(S(=O)(=O)CC(=O)N2CCOCC2)c2ccccc21)C(C)C` the Potency was “inactive”.
With `COc1cnc(-c2ccccn2)nc1Oc1ccc(C(C)(C)C)cc1` the Potency was 4.61 µM (active).
With `CCn1ccnc1CNC(=O)CC1C(=O)NCCN1Cc1ccc(F)cc1Cl` (configuration not stated) the Potency was “inactive”.
With `CCN(Cc1ccccc1)C(=O)CCS(=O)(=O)c1ccc2c(c1)oc(=O)n2C` the Potency was “inactive”.
With `NC(Cc1ccccc1)c1csc(Nc2cc(Oc3ccccc3)ncn2)n1` (configuration not stated) the Potency was 16.4 µM (active).
With `O=C(c1[nH]ncc1-c1ccc(Cl)cc1)C1CO1` (configuration not stated) the Potency was 4.61 µM (active).
For `CC1CN(c2cc(=O)n(-c3cccc(Br)c3)c(=O)[nH]2)CC(C)O1` (configuration not stated), the Potency was “inactive”.
With `C=CCN1CCN(c2ccncc2S(=O)(=O)N2CCN(C)CC2)CC1` the Potency was “inactive”.
For `N#Cc1ccc(/C=C2\CCn3c2nc2cc(C(=O)O)ccc2c3=O)cc1`, the Potency was “inactive”.
With `O=C(CC(n1cncn1)C(Cl)(Cl)Cl)c1ccc([N+](=O)[O-])cc1` (configuration not stated) the Potency was 14.6 µM (active).
In the case of `CC(=O)c1cccc(NC(=O)C2CCCN2S(=O)(=O)c2cccc3nsnc23)c1` (configuration not stated), the Potency is reported as “inactive”.
With `Cc1sc2c(c1C)c(=O)n(-c1ccccc1)c(=O)n2CC(=O)NCC1CCCO1` (configuration not stated) the Potency was “inactive”.
For `CCN1CCN(c2cc(C)c3cc(NC(=O)c4cc(Cl)ccc4OC)ccc3n2)CC1`, the Potency was 4.11 µM (active).
In the case of `Nc1nonc1-c1nc2ccccc2n1CCC(=O)O`, the Potency is reported as “inactive”.
With `NC(=O)CSc1nc2c(oc3ccccc32)c(=O)n1Cc1ccccc1` the Potency was “inactive”.
With `CCc1cc(-c2nnn(CCC3COCCO3)c2CC)ccc1-c1cn(Cc2ccc3ccccc3c2)nn1` (configuration not stated) the Potency was 5.8 µM (active).
With `O=C(c1ccc2c(c1)N(Cc1ccc(F)cc1)C(=O)c1ccccc1S2(=O)=O)N1CCN(c2ccccn2)CC1` the Potency was 18.4 µM (active).
In the case of `O=C(c1ccccc1)N1CCN(C(=O)N2CCCCC2)CC1`, the Potency is reported as “inactive”.
In the case of `N/C(=N\OC(=O)CCn1cccc(C(F)(F)F)c1=O)c1ccc(OC(F)(F)F)cc1`, the Potency is reported as “inactive”.
For `CCc1nc2cccnc2n1-c1ccc(C(=O)O)cc1`, the Potency was “inactive”.
Potency is read from the fitted curve at half-maximal effect.
